Experimental data reported in PubChem BioAssay AID1159580 (chemical genetic matrix, 2015).
“And” between values parts separate entries of the source, which are not always exact repeats. Equal values may be shown once. The campaign covered roughly 5,500 compounds. About 2,000 (36%) were called active. Roughly 18% stayed inconclusive and do not appear here. No stated cut-off is given here; in the data, active means normalized growth mostly below about 0.91 (no sharp cut-off); inconclusive means no clear call, values can overlap the other calls; inactive means mostly above about 0.92. The list shows a part of the results.

Assay: chemical genetic growth profiling, strain panel (AID 1159580);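 further: tested at 20 µM; growth read once vehicle control cultures reached saturation at 30 °C; 1 = growth at the plate median or of vehicle wells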
Conditions: S. cerevisiae deletion strains, growth OD

Which normalized growth (locus YAL021C, strain ccr4, stronger effect = lower value) does the source give for C=C[C@@H](C1=CC(=O)C(OC)=C(OC)C1=O)c1ccccc1 here?
Its normalized growth is 0.899 (active).

What about the normalized growth (locus YAL026C, strain drs2, stronger effect = lower value) of the same molecule?
Its normalized growth is 0.405 (active).

What about the normalized growth (locus YAL030W, strain snc1, stronger effect = lower value) of the same molecule?
Its normalized growth is 0.825 (active).

And the normalized growth (locus YBL061C, strain skt5, stronger effect = lower value)?
Its normalized growth is 0.859 (active).

What about the normalized growth (locus YBR009C, strain hhf1, stronger effect = lower value) of the same molecule?
Its normalized growth is 0.273 (active).

What about the normalized growth (locus YBR021W, strain FUR4, stronger effect = lower value) of the same molecule?
The normalized growth was 0.516 (active).

And the normalized growth (locus YBR023C, strain chs3, stronger effect = lower value)?
Its normalized growth is 0.816 (active).

And the normalized growth (locus YBR171W, strain sec66, stronger effect = lower value)?
The normalized growth was 0.996 (inactive).

What about the normalized growth (locus YBR229C, strain ROT2, stronger effect = lower value) of the same molecule?
Its normalized growth is 0.989 (inactive).

And the normalized growth (locus YBR231C, strain swc5, stronger effect = lower value)?
The normalized growth was 0.742 (active).

And the normalized growth (locus YBR279W, strain paf1, stronger effect = lower value)?
Its normalized growth is 0.703 (active).

And the normalized growth (locus YCL011C, strain gbp2, stronger effect = lower value)?
Its normalized growth is 0.307 (active).

And the normalized growth (locus YCL016C, strain dcc1, stronger effect = lower value)?
The normalized growth was 0.581 (active).

And the normalized growth (locus YCL029C, strain bik1, stronger effect = lower value)?
Its normalized growth is 0.968 (inactive).

And the normalized growth (locus YCL069W, strain vba3, stronger effect = lower value)?
The normalized growth was 0.45 (active).

And the normalized growth (locus YCR088W, strain abp1, stronger effect = lower value)?
The normalized growth was 0.911 (active).

And the normalized growth (locus YDL005C, strain med2, stronger effect = lower value)?
Its normalized growth is 1 (inactive).

And the normalized growth (locus YDL035C, strain GPR1, stronger effect = lower value)?
The normalized growth was 0.277 (active).

What about the normalized growth (locus YDL040C, strain nat1, stronger effect = lower value) of the same molecule?
Its normalized growth is 1.01 (inactive).

What about the normalized growth (locus YDL074C, strain BRE1, stronger effect = lower value) of the same molecule?
Its normalized growth is 0.962 (inactive).

And the normalized growth (locus YDL101C, strain DUN1, stronger effect = lower value)?
The normalized growth was 0.97 (inactive).

And the normalized growth (locus YDL185W, strain tfp1, stronger effect = lower value)?
Its normalized growth is 0.945 (inactive).

What about the normalized growth (locus YDL192W, strain arf1, stronger effect = lower value) of the same molecule?
Its normalized growth is 0.266 (active).

And the normalized growth (locus YDR001C, strain nth1, stronger effect = lower value)?
The normalized growth was 0.997 (inactive).

And the normalized growth (locus YDR069C, strain doa4, stronger effect = lower value)?
The normalized growth was 0.995 (inactive).

And the normalized growth (locus YDR101C, strain arx1, stronger effect = lower value)?
Its normalized growth is 0.998 (inactive).

What about the normalized growth (locus YDR137W, strain rgp1, stronger effect = lower value) of the same molecule?
Its normalized growth is 0.694 (active).

And the normalized growth (locus YDR150W, strain NUM1, stronger effect = lower value)?
The normalized growth was 0.61 (active).

And the normalized growth (locus YDR159W, strain sac3, stronger effect = lower value)?
The normalized growth was 1.02 (inactive).

What about the normalized growth (locus YDR162C, strain NBP2, stronger effect = lower value) of the same molecule?
Its normalized growth is 0.0631 (active).

And the normalized growth (locus YDR195W, strain ref2)?
Its normalized growth is 1.09 (inactive).

What about the normalized growth (locus YDR297W, strain sur2, stronger effect = lower value) of the same molecule?
The normalized growth was 0.802 (active).

What about the normalized growth (locus YDR318W, strain mcm21, stronger effect = lower value) of the same molecule?
Its normalized growth is 0.181 (active).

What about the normalized growth (locus YDR334W, strain swr1, stronger effect = lower value) of the same molecule?
The normalized growth was 0.472 (active).

And the normalized growth (locus YDR335W, strain msn5, stronger effect = lower value)?
Its normalized growth is 0.977 (inactive).

And the normalized growth (locus YDR388W, stronger effect = lower value)?
Its normalized growth is 0.827 (active).

And the normalized growth (locus YDR392W, strain spt3, stronger effect = lower value)?
Its normalized growth is 0.146 (active).

What about the normalized growth (locus YDR502C, strain sam2, stronger effect = lower value) of the same molecule?
Its normalized growth is 0.665 (active).

What about the normalized growth (locus YEL003W, strain gim4, stronger effect = lower value) of the same molecule?
Its normalized growth is 0.553 (active).

And the normalized growth (locus YEL037C, strain rad23, stronger effect = lower value)?
Its normalized growth is 0.952 (inactive).

And the normalized growth (locus YEL061C, strain CIN8 (second series), stronger effect = lower value)?
Its normalized growth is 0.642 (active).

What about the normalized growth (locus YER015W, strain faa2, stronger effect = lower value) of the same molecule?
Its normalized growth is 0.588 (active).

And the normalized growth (locus YER016W, strain bim1, stronger effect = lower value)?
Its normalized growth is 0.999 (inactive).

What about the normalized growth (locus YER110C, stronger effect = lower value) of the same molecule?
Its normalized growth is 0.97 (inactive).

And the normalized growth (locus YER111C, strain swi4, stronger effect = lower value)?
The normalized growth was 0.994 (inactive).

And the normalized growth (locus YER155C, strain BEM2 (second series), stronger effect = lower value)?
The normalized growth was 0.413 (active).

What about the normalized growth (locus YER155C, strain BEM2, stronger effect = lower value) of the same molecule?
Its normalized growth is 0.985 (inactive).

What about the normalized growth (locus YER167W, strain BCK2, stronger effect = lower value) of the same molecule?
The normalized growth was 0.252 (active).

What about the normalized growth (locus YFR010W, strain ubp6, stronger effect = lower value) of the same molecule?
Its normalized growth is 0.869 (active).

What about the normalized growth (locus YGL078C, strain dbp3, stronger effect = lower value) of the same molecule?
The normalized growth was 0.966 (inactive).

What about the normalized growth (locus YGL086W, strain mad1, stronger effect = lower value) of the same molecule?
Its normalized growth is 0.142 (active).

What about the normalized growth (locus YGL167C, strain pmr1, stronger effect = lower value) of the same molecule?
The normalized growth was 0.972 (inactive).

And the normalized growth (locus YGL173C, strain kem1, stronger effect = lower value)?
The normalized growth was 0.632 (active).

And the normalized growth (locus YGL227W, strain vid30, stronger effect = lower value)?
The normalized growth was 0.473 (active).

What about the normalized growth (locus YGL240W, strain doc1, stronger effect = lower value) of the same molecule?
The normalized growth was 0.723 (active).

And the normalized growth (locus YGL248W, strain PDE1, stronger effect = lower value)?
The normalized growth was 0.125 (active).

What about the normalized growth (locus YGL253W, strain hxk2, stronger effect = lower value) of the same molecule?
Its normalized growth is 0.838 (active).

What about the normalized growth (locus YGR078C, strain PAC10, stronger effect = lower value) of the same molecule?
The normalized growth was 0.0851 (active).

What about the normalized growth (locus YGR135W, strain pre9, stronger effect = lower value) of the same molecule?
The normalized growth was 0.306 (active).

What about the normalized growth (locus YGR252W, strain gcn5, stronger effect = lower value) of the same molecule?
The normalized growth was 0.369 (active).

And the normalized growth (locus YHR013C, strain ard1, stronger effect = lower value)?
The normalized growth was 0.507 (active).

What about the normalized growth (locus YHR027C, strain rpn1, stronger effect = lower value) of the same molecule?
The normalized growth was 0.775 (active).

What about the normalized growth (locus YHR030C, strain SLT2, stronger effect = lower value) of the same molecule?
Its normalized growth is 0.0586 (active) and 0.753 (active).

What about the normalized growth (locus YHR079C, strain IRE1 (second series), stronger effect = lower value) of the same molecule?
Its normalized growth is 0.96 (inactive).

What about the normalized growth (locus YHR079C, strain IRE1, stronger effect = lower value) of the same molecule?
Its normalized growth is 0.888 (inactive).

What about the normalized growth (locus YHR094C, strain hxt1, stronger effect = lower value) of the same molecule?
Its normalized growth is 0.782 (active).

And the normalized growth (locus YHR129C, strain ARP1, stronger effect = lower value)?
Its normalized growth is 0.212 (active).

And the normalized growth (locus YHR142W, strain chs7, stronger effect = lower value)?
The normalized growth was 0.603 (active).

What about the normalized growth (locus YHR200W, strain rpn10, stronger effect = lower value) of the same molecule?
The normalized growth was 0.788 (active).

And the normalized growth (locus YIL066C, strain RNR3, stronger effect = lower value)?
The normalized growth was 0.148 (active).

What about the normalized growth (locus YIL073C, strain SPO22, stronger effect = lower value) of the same molecule?
The normalized growth was 0.341 (active).

What about the normalized growth (locus YIL125W, strain kgd1, stronger effect = lower value) of the same molecule?
Its normalized growth is 0.919 (active).

What about the normalized growth (locus YIR030C, strain dcg1, stronger effect = lower value) of the same molecule?
The normalized growth was 0.967 (inactive).

And the normalized growth (locus YJL092W, strain hpr5, stronger effect = lower value)?
Its normalized growth is 0.883 (active).

And the normalized growth (locus YJL095W, strain BCK1 (second series), stronger effect = lower value)?
Its normalized growth is 0.468 (active).

What about the normalized growth (locus YJL095W, strain BCK1, stronger effect = lower value) of the same molecule?
Its normalized growth is 0.892 (inactive) and 0.782 (active).

And the normalized growth (locus YJL115W, strain asf1, stronger effect = lower value)?
Its normalized growth is 0.82 (active).

And the normalized growth (locus YJL129C, strain trk1, stronger effect = lower value)?
Its normalized growth is 0.978 (inactive).

And the normalized growth (locus YJL134W, strain LCB3, stronger effect = lower value)?
Its normalized growth is 0.986 (inactive).

And the normalized growth (locus YJL154C, strain vps35, stronger effect = lower value)?
Its normalized growth is 1.01 (inactive).

What about the normalized growth (locus YJL164C, strain tpk1, stronger effect = lower value) of the same molecule?
Its normalized growth is 0.376 (active).

And the normalized growth (locus YJL166W, strain qcr8, stronger effect = lower value)?
The normalized growth was 0.245 (active).

And the normalized growth (locus YJL168C, strain set2, stronger effect = lower value)?
Its normalized growth is 0.881 (active).

What about the normalized growth (locus YJL187C, strain SWE1 (second series), stronger effect = lower value) of the same molecule?
The normalized growth was 0.977 (inactive).

What about the normalized growth (locus YJR066W, strain TOR1, stronger effect = lower value) of the same molecule?
Its normalized growth is 0.716 (active).
